Common to all, as to test: NCI-60 one-dose screen, 48 h (100 = growth as untreated, 0 = no growth, -100 = all killed)
What all share (details): 10 µM unless noted

Test [1] deals with NCI-H23 lung.
The test system of test [2] is NCI-H226 lung.
Test [3] has as its system NCI-H322M lung.
Test [4] relates to HOP-62 NSCLC.
The subject of test [5] is NCI-H460 lung.
Test [6] relates to HOP-92 NSCLC.
Test [7] has as its system NCI-H522 lung.
Test [8] concerns A549/ATCC NSCLC.
Test [9] concerns 786-0 renal.
Test [10] concerns COLO 205 colon.

Compounds without any hit were thinned out: in the full panel of roughly 83,000, 20% have a hit.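 Activity criterion: percent growth below 10, measured after cells in 96-well plates were exposed to a single compound concentration for 48 hours.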 Unmarked numbers belong to inactive results. Activity calls are given as the source filed them.

Here are results for 22 compounds from PubChem BioAssay (NCI).

For the compound `CCOP(=O)(OCC)OC[C@]12CCC(C)(C)C[C@H]1C1=CC[C@@H]3[C@@]4(C)C/C(=C\c5cccnc5)[C@H](OP(=O)(OCC)OCC)C(C)(C)[C@@H]4CC[C@@]3(C)[C@]1(C)CC2`, the growth was 18.3% in [1]; 34.2% in test [2]; 61.1% in [3]; 36.8% in test [4]; 10.8% in [5]; -1.51% (active) in test [6]. Besides, the growth was 19.8% in test [7], 16.3% in [8], 36.2% in test [9] and -5.36% (active) in test [10].
As to `Oc1ccc(CSc2nnc(-c3cnccn3)o2)c2cccnc12`, the growth was 12.1% in [1]; 23.6% in [2]; 31.6% in [3]; 20.9% in test [4]; 2.29% (active) in test [5]; -9.09% (active) in test [6]. Moreover, the growth was 7.24% (active) in test [7], 20.9% in test [8], 24.5% in test [9] and 85.4% in test [10].
As to `CC[C@@](C)(NC(=O)C(C)(C)NC(=O)[C@@H](NC(=O)[C@@H]1CCCN1C(=O)C(C)(C)NC(=O)[C@H](CC(C)C)NC(=O)CNC(=O)C(C)(C)NC(=O)[C@@H](NC(=O)C(C)(C)NC(=O)[C@H](CCC(N)=O)NC(=O)[C@H](C)NC(=O)C(C)(C)NC(=O)[C@H](C)NC(=O)C(C)(C)NC(=O)[C@@H]1CCCN1C(=O)C(C)(C)NC(C)=O)C(C)C)C(C)C)C(=O)N[C@@H](CCC(N)=O)C(=O)N[C@@H](CCC(N)=O)C(=O)N[C@H](CO)Cc1ccccc1`, the growth in test [1] was 14.9% [4.25 µM]; in test [2], 61.3% [4.25 µM]; in [3], 58.4% [4.25 µM]; in test [4], 51.9% [4.25 µM]; in test [5] it was 39.4% [4.25 µM]; in test [6], -13.3% [4.25 µM] (active). Moreover, the growth in [7] was -1.04% [4.25 µM] (active); in [8] it was 50.1% [4.25 µM]; in test [9], 77.2% [4.25 µM]; in test [10] it was -12.5% [4.25 µM] (active).
`O=C(CN1C(=O)S/C(=C\c2ccccc2)C1=O)Nc1ccc(C(=O)/C=C/c2cc3ccccc3nc2Cl)cc1`: the growth in [1] is 59.3%; in test [2], 92.2%; in test [3], 92.2%; in [4] it was 87.6%; in [5] it was 88.3%; in test [6], 87.9%. For the same compound, the growth was 73.3% in test [7], 88.6% in test [8], 94.8% in test [9] and 103% in test [10].
With `COc1ccc([C@H]2[C@H](O)C(=O)N2c2cc(OC)c(OC)c(OC)c2)cc1O`, the growth in [1] is 31.2%; in test [2], 19.6%; in test [3], 51.4%; in [4], 18.9%; in [5], 2.08% (active); in [6] it was -8.12% (active). The growth in test [7] was -38% (active); in test [8] it was 19.8%; in test [9] it was 17.4%; in test [10], -73% (active).
With `C#CCOc1ccc(/C=N/Nc2nc(-c3cc4cc(Br)cc(Br)c4oc3=O)cs2)cc1`, the growth in [1] was 94.6%; in [2] it was 93.8%; in [3] it was 103%; in [4] it was 105%; in test [5], 101%; in [6], 89.3%. The growth in test [7] is 95%; in [8], 97%; in [9], 99.7%; in [10], 100%.
As for `CCCCCCNC(=O)Oc1ccc(/C(=C(/C)c2ccccc2)c2ccc(OCCN(C)C)cc2)cc1`, the growth is 65.3% in test [1]; 89.6% in test [2]; 77.1% in test [3]; 86.1% in test [4]; 18.3% in [5]; 44.5% in test [6]. Further, the growth in test [7] is 68.8%; in [8] it was 73.4%; in test [9] it was 57.4%; in [10], 6.56% (active).
In the case of `Cc1ccc(/C=C/c2nn3c(-c4ccco4)nnc3s2)cc1`, the growth in test [1] is 104%; in test [2], 100%; in test [3], 94%; in [4], 114%; in test [5] it was 99.9%; in test [6] it was 107%. Also, the growth in test [7] was 94.4%; in test [8], 97.8%; in [9] it was 88.4%; in test [10], 102%.
In the case of `COc1cc(O)c2c(c1)[C@H]1O[C@@H]1C[C@H](O)[C@H](O)C(=O)/C=C\C[C@H](C)OC2=O`, the growth in [1] is 25.7%; in test [2], 37.9%; in test [3], 85.7%; in [4], 68.7%; in [5] it was 68.1%; in test [6] it was -8.48% (active). Further, the growth is 4.82% (active) in test [7], 72.3% in test [8], 66% in test [9] and 9.13% (active) in [10].
In the case of `COc1cc(CNC(=O)/C=C/c2ccccc2)ccc1OCC(=O)NO`, the growth in test [1] is 103%; in test [2], 97.4%; in [3] it was 103%; in [4] it was 102%; in test [5] it was 109%; in [6], 98.4%. Moreover, the growth is 89.9% in [7], 101% in test [8], 103% in [9] and 102% in test [10].
With `COc1ccc(-c2cc(-c3ccc(Cl)cc3)nc3nc(N)nn23)cc1`, the growth is 108% in test [1]; 99.6% in test [2]; 102% in test [3]; 107% in [4]; 107% in test [5]; 102% in [6]. Besides, the growth in [7] was 93.9%; in [8], 93.8%; in test [9], 87.7%; in [10] it was 105%.
For the compound `COc1ccc(/C=N/Nc2nc(N/N=C/c3ccc(OC)cc3O)nc(N3CCOCC3)n2)c(O)c1`, the growth in [1] was 86.3%; in [2] it was 69.4%; in test [3], 59.7%; in test [4], 64.8%; in test [5], 23.5%; in test [6] it was 88.6%. Besides, the growth in test [7] was 80.9%; in test [8], 53%; in [9] it was 14.7%; in [10], 63.5%.
As for `O=S(=O)(NC1CC2CCC1C2)c1ccc2c(c1)C(=NO)c1cc(S(=O)(=O)NC3CC4CCC3C4)ccc1-2` (stereo not given), the growth in test [1] is -84.2% (active); in [2], 75.2%; in test [3] it was 58.3%; in test [4], -70.5% (active); in [5], 23.5%; in [6] it was -4.1% (active). The growth was 32.4% in test [7], 75% in [8], 31.3% in test [9] and 85.5% in test [10].
For `COc1cnc2c(c1)C(=O)c1c-2n(CCCn2ccnc2)c(=O)c2cc(OC)c(OC)cc12`, the growth in test [1] is -1.32% (active); in test [2], 29.7%; in test [3], -8.33% (active); in [4], -47.5% (active); in [5] it was -47.9% (active); in test [6], -12.2% (active). Besides, the growth is -80.5% (active) in test [7], -14.9% (active) in test [8], -14.9% (active) in test [9] and -85.2% (active) in test [10].
`Cc1ccc(NC(=O)c2ccc(CN3CCN(C)CC3)c(I)c2)cc1Oc1ccc(-c2[nH]nc3ncnc(N)c23)cc1`: the growth is 87.9% in test [1]; 91.8% in [2]; 89.8% in [3]; 105% in test [4]; 90.4% in [5]; 83.4% in test [6]. The growth was 46.6% in [7], 66.1% in test [8], -74.7% (active) in [9] and 53% in [10].
`COc1ccc(-c2nnc(SCc3ccc(O)c4ncccc34)n2-c2ccccc2)cc1`: the growth was 17.6% in test [1]; 30.1% in [2]; 19.8% in test [3]; 19.9% in test [4]; 2.93% (active) in test [5]; -4.84% (active) in test [6]. Also, the growth in test [7] is 15.5%; in test [8], 26.4%; in test [9], 25.5%; in test [10], 68.6%.
For `O=C(NNc1nc2cc(F)cc(F)c2n2cccc12)c1ccncn1`, the growth in test [1] was 17.6%; in [2] it was 7.28% (active); in [3], 28.6%; in test [4], 13.1%; in [5], 7.43% (active); in [6], 67.4%. Moreover, the growth in test [7] was -12.4% (active); in test [8], 13.4%; in test [9], 7.83% (active); in [10] it was 11.5%.
Consider `CCn1c2ccc(/C=N/NS(=O)(=O)CCN(C)C)cc2c2cc(/C=N/NS(=O)(=O)CCN(C)C)ccc21`, for which the growth was 97.4% in [1]; 96.5% in [2]; 85.7% in test [3]; 82.7% in test [4]; 101% in test [5]; 92.2% in test [6]. Further, the growth in test [7] is 86.6%; in test [8] it was 101%; in test [9], 92%; in [10], 115%.
`CCOC(=O)c1c(NCC(=O)Nc2cccc(Cl)c2)sc2c1CCCC2`: the growth in test [1] was 66.5%; in [2], 69.8%; in test [3], 91.4%; in test [4] it was 78.6%; in [5], 92.5%; in test [6], 96.3%. Also, the growth is 65.9% in [7], 101% in test [8], 106% in test [9] and 101% in test [10].
On to `CCc1ccc(NC(=O)N[C@@H](Cc2cccc(C)c2)C(=O)N[C@@H]2C(=O)N3CCC[C@H]3C(=O)N3CCCC[C@H]3C(=O)N[C@@H](CO)C(=O)N3C[C@H](C)C[C@H]3C(=O)O[C@H]2C)c(F)c1`, for which the growth in test [1] is 34.4%; in test [2], -4.68% (active); in [3], 49.9%; in [4], 30.5%; in test [5], 12.5%; in test [6], -0.374% (active). For the same compound, the growth was 21% in test [7], 27.9% in [8], 40.8% in test [9] and -36% (active) in test [10].
With `O=C(Nc1cccc(-c2nc(-c3ccc(NC(=O)c4cccs4)cc3Cl)no2)c1)Nc1ccc(NC(=O)C2CC2)c(C(F)(F)F)c1`, the growth in test [1] is -49.8% (active); in test [2], -46.4% (active); in test [3], -5.29% (active); in test [4], -44% (active); in test [5], -56.9% (active); in [6], -40% (active). Also, the growth in test [7] is -34.5% (active); in test [8], -27.7% (active); in test [9] it was -30.7% (active); in test [10], -51.7% (active).
On to `C=CCn1c(SCC(=O)Nc2cccc(C(=O)/C=C/c3ccc(Cl)cc3)c2)nc2ccccc2c1=O`, for which the growth in test [1] is 92.3%; in test [2], 102%; in [3] it was 95.6%; in [4], 113%; in [5], 95.4%; in [6], 88.7%. Further, the growth is 81.8% in test [7], 85.7% in test [8], 98.2% in [9] and 112% in test [10].
